From PubChem
NR5A2 inv ag: inverse agonists of human LRH-1 (NR5A2); HEK293T StAR-luciferase reporter, LRH-1 transfected, 24 h; 360,000 tested, 0.13% active; inhibition, % at 3.6 µM; AID 602396;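 active = inhibition above the mean inhibition of all tested compounds plus 3 SD, cut at about 73% in these data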;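 note: 0% = DMSO wells and 100% = reporter-only cells lacking LRH-1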
NR2F2 inh: blocks human COUP-TFII nuclear receptor. 370,000 tested, 0.7% active. HEK293T NGFI-A luciferase reporter, luminescence. P24468. inhibition, % at 8.6 µM. AID 686940;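 active = inhibition above a per-plate cutoff, mean inhibition of test wells between control levels plus 3 SD, cut at about 38% in these data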;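 note: cells cotransfected with COUP-TFII expression vector driving the NGFI-A reporter; 0% = median of COUP-TF2 test wells and 100% = reporter-only cells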
SRC3 inh: inhibitors of human steroid receptor coactivator 3 (SRC3); Q9Y6Q9; HEK293 GAL4-SRC3 luciferase reporter, luminescence; inhibition, % at 3.6 µM; 360,000 tested, 0.17% active; AID 588352;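 active = inhibition above a per-campaign cutoff, the mean of all compounds plus 3 SD, cut at about 60% in these data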;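 note: 0% = DMSO-treated cells and 100% = gossypol-treated cells at 36 µM; higher means less SRC3-driven luciferase light from the GAL4 reporter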
SRC1 inh: human NCOA1 inhibition. inhibition, % at 3.6 µM. HEK293 GAL4-SRC1 luciferase reporter, luminescence. 360,000 tested, 0.12% active. Q15788;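 active = inhibition above the campaign mean plus 3 SD, with each screening campaign given its own cutoff, cut at about 60% in these data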;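 note: 0% = DMSO treated cells and 100% = gossypol at 36 µM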
Target sequence (Q15788 whole entry, looked up, the tested form may be a part): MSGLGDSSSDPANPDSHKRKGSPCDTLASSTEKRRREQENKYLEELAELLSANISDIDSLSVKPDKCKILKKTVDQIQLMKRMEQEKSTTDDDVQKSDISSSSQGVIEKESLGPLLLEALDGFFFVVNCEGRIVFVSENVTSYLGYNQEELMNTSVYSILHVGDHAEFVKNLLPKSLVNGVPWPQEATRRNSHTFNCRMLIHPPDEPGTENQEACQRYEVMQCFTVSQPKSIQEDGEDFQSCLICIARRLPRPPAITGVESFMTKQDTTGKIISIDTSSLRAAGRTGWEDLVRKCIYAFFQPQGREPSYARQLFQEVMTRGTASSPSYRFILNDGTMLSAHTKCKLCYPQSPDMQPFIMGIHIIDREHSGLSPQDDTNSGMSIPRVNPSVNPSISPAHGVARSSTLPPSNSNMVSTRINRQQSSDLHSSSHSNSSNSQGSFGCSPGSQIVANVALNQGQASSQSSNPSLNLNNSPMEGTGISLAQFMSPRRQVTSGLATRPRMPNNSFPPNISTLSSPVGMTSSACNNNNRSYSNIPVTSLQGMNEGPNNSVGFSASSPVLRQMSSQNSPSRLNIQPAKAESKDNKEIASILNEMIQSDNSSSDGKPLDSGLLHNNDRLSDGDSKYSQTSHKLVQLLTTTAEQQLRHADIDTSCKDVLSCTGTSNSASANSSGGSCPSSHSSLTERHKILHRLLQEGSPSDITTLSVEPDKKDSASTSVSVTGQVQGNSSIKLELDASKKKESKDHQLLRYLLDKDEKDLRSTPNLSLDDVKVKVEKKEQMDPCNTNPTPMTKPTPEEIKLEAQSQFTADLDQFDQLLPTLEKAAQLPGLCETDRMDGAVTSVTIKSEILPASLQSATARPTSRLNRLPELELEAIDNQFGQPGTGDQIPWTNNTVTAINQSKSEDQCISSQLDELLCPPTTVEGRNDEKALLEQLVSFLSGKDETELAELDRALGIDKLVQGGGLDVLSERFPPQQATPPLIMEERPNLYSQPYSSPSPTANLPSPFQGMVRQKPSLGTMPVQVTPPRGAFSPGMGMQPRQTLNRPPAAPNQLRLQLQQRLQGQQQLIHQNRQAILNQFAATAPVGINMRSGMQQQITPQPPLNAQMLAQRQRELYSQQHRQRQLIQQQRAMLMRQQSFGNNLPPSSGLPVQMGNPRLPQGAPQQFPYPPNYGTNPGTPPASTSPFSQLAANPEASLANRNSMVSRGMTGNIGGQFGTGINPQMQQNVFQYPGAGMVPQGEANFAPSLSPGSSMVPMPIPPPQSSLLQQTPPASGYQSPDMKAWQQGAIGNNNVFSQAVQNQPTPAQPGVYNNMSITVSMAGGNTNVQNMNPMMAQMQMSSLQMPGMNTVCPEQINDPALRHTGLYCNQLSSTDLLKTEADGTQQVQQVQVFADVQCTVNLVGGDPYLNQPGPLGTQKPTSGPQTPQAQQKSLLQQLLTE
GalR3 antag: antagonists of human GalR3; HEK293 GalR3-CNG cAMP membrane potential fluorescence; galR3 body fused to GalR1 C-terminus; inhibition, % at 3 µM; O60755; 360,000 tested, 0.44% active; AID 651719;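 active = inhibition above the screen-wide average plus 3 SD, cut at about 13% in these data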;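 note: forskolin and galanin both at EC90 stimulate the cells; cAMP rise reported by CNG channel membrane potential dye signal; 0% = forskolin plus galanin with DMSO and 100% = forskolin alone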
NCOA2 inhibitor: human SRC2 (NCOA2) inhibition; HEK293 GAL4-SRC2 luciferase reporter, luminescence; inhibition, % at 9 µM; 370,000 tested, 0.17% active; AID 651957;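 active = inhibition above the mean inhibition of all tested compounds plus 3 SD, set per campaign, cut at about 52% in these data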;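 note: 0% = DMSO treated cells and 100% = cells given Gossypol at 36 µM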
The depositor's hits bear a star; . = not tested or not shown. An excerpt weighted towards active compounds, which were near 1.1% of everything screened.

SMILES	NR5A2 inv ag	NR2F2 inh	SRC3 inh	SRC1 inh	GalR3 antag	NCOA2 inhibitor
CCCCNC(=O)O[C@H]1CC[C@@]23CCCN2C(=O)CCC[C@H]3[C@H]1C	.	11.1	.	.	.	.
Cc1ccc(C(=O)NC2CCCCN(Cc3ccccc3C)C2=O)cc1 (stereo not drawn)	.	21.0	.	.	.	0.8
O=C(Nc1ccc(OC(F)(F)F)cc1)Nc1cccc([N+](=O)[O-])c1	29.4	-6.4	62.5*	-2.2	-5.7	-5.4
O=C(CCN1C(=O)/C(=C/c2ccccc2Cl)SC1=S)Nc1ccccn1	3.8	6.2	-0.1	-6.0	1.1	-0.8
COc1cc2c(cc1OC)-c1cc(Nc3ccc(C(=O)O)cc3)nc(=O)n1CC2	8.0	-14.7	-12.8	-1.2	-7.6	-22.6
O=C(/C=C/c1ccccc1)CC(O)(c1ccccc1)C(F)(F)F (stereo not drawn)	19.9	16.3	71.7*	39.6	-1.1	39.6
FC(F)(F)c1ccncc1-c1nnnn1-c1ccc(Cl)cc1	30.1	12.2	12.8	3.9	-0.9	-7.9
O=C1CCC2S/C(=C/Nc3ccc(C(F)(F)F)cc3)C(=O)N12 (stereo not drawn)	10.3	32.5	31.1	32.6	-6.7	71.8*
Cc1ccc(-n2c(SCC(=O)Nc3cccc4ccccc34)nnc2-c2cnccn2)cc1	.	3.7	.	.	.	-18.6
C=CC[C@H]1c2ccccc2[C@H]2N3N=Cc4ccccc4[C@H]3[C@H](CCCC)C(=O)N2N1C(=O)NCc1ccccc1	.	-9.0	.	.	.	14.7
Nc1ncnc2c1nc(-c1ccccc1)n2C1OC(CO)C(O)C1O (stereo not drawn)	17.9	10.2	19.7	-5.6	-6.7	-9.4
Nc1nc(N)nc(-c2cc(O)ccc2O)n1	54.4	25.3	59.5	71.2*	-1.4	38.7
CN(Cc1ccccc1)C1=CC(=[N+]2CCCCC2)CC(C)(C)C1	84.0*	74.8*	72.2*	61.1*	41.6*	-1.6
CC[C@@H](C(=O)[C@@H](C)[C@@H](O)[C@H](C)[C@@H]1O[C@@H]([C@@H](CC)C(=O)O)CC[C@@H]1C)[C@H]1O[C@]2(C=C[C@@H](O)[C@]3(CC[C@@](C)([C@H]4CC[C@](O)(CC)[C@H](C)O4)O3)O2)[C@H](C)C[C@@H]1C	85.8*	44.8*	62.2*	-39.4	-0.2	2.5
Cc1onc(-c2ccccc2)c1C(=O)NC(=S)NNC(=O)c1ccccc1O	90.3*	26.1	75.7*	64.1*	-1.1	15.9
C[C@H](O)[C@@H]1CN2CCc3c([nH]c4cccc(-c5ccccc5)c34)[C@@H]2C[C@@H]1N(C)CC1CCCCC1	.	9.5	.	.	.	4.2
COCCN(C(=O)CCl)C(C(=O)NC1CCCCC1)c1ccccc1C (stereo not drawn)	27.7	-11.7	59.4	21.6	-4.5	53.8*
O=C(c1cccs1)N1CCCC1	5.7	4.5	1.8	-39.6	-1.8	-9.2
COC(=O)c1ccc(NC(=O)c2sc3nc(-c4ccccc4)cn3c2C)cc1	-19.9	-11.8	13.3	-0.3	-4.0	-15.2
O=C(Nc1ccc(N2CCN(C(=O)c3ccccc3)CC2)c(Cl)c1)c1ccco1	2.6	15.9	12.2	7.6	-0.2	8.6
O=C(Nc1cccc2c1CCCC2)c1cc([N+](=O)[O-])ccc1Cl	17.6	16.6	22.5	28.5	-8.3	58.0*
CCOc1ccc(C(C)=O)cc1CSC(=N)N	-3.6	9.6	0.1	-7.3	6.1	24.5
O=C(NCc1cccs1)C1CCCN1C(=O)Nc1ccccc1Cl (stereo not drawn)	15.4	-10.8	9.3	-5.9	-7.7	-18.8
O=C(NCCc1c[nH]c2ccccc12)c1ccc([N+](=O)[O-])o1	54.9	28.4	2.5	21.8	-4.0	52.2*
COc1cccc(CN(C)C(=O)c2cccc(NC(=O)CC3SC(N4CCCCC4)=NC3=O)c2)c1OC (stereo not drawn)	-13.5	-8.3	4.9	11.8	-3.5	27.4
FC(F)(F)c1cnc(N2CCN(C(=S)NCc3ccccc3)CC2)c(Cl)c1	3.9	1.6	10.2	8.9	-3.2	1.0
CC1=CC(C)(C)Nc2ccc(OC(=O)c3ccco3)cc21	20.9	12.8	-1.6	10.0	-1.7	54.6*
CCc1ccc(/C=C2\SC(=S)N(CCCC(=O)Nc3ccccn3)C2=O)cc1	-2.1	31.5	13.8	8.6	-0.9	56.9*
